Assay results as given in PubChem BioAssay AID2556 (The Scripps Research Institute Molecular Screening Center, 2010).
Unmarked numbers belong to inactive results. The source made the active and inactive calls. How the calls were made is not given here.

Test: xanthine oxidase inhibitors, late-stage follow-up, counter-screen for NOX1 inhibitor project, biochemical (AID 2556)
Conditions: xanthine oxidase superoxide assay
In the case of `Cc1cc(Cl)ccc1NC(=S)NNC(=S)Nc1ccc(F)cc1`, the IC50 is reported as 11 µM.
Work on `FC(F)(F)c1ccc2c(c1)Nc1ccccc1S2` yielded an IC50 of 20.7 µM.
Compound `O=C(Oc1ccccc1N1CCCCC1)c1sc2ccccc2c1Cl` has an IC50 of 11.1 µM.
For `c1ccc2c(c1)Nc1nc3ccccc3nc1N2`, the IC50 was 3.5 µM (active).
In the case of `CN(C)c1ccc(NC(=O)Nc2ccc(OCc3ccccc3)cc2)cc1`, the IC50 is reported as 2 µM (active).
With `COc1cc(-c2nc(-c3ccccc3)c(-c3ccccc3)[nH]2)ccc1O` the IC50 was 11.2 µM.
